Source: the supplement of paper PMC11732987, “Enantioselective OTUD7B fragment discovery through chemoproteomics screening and high-throughput optimisation” (Communications Chemistry, 2025)

Legend:
Assay in all cases: log2 ratio of Biotin-Ahx-Ub-VS probe labelling (fragment/DMSO); higher = less target engagement (more negative = stronger competition), active = hit call of the paper (q ≤ 0.05, log2 ratio ≤ -1)
Conditions in all cases: compound concentration: 200 uM; treatment time: 3 h
USP42 = molecular target: T1, USP42 (UniProt Q9H9J4)
T1 sequence (whole entry): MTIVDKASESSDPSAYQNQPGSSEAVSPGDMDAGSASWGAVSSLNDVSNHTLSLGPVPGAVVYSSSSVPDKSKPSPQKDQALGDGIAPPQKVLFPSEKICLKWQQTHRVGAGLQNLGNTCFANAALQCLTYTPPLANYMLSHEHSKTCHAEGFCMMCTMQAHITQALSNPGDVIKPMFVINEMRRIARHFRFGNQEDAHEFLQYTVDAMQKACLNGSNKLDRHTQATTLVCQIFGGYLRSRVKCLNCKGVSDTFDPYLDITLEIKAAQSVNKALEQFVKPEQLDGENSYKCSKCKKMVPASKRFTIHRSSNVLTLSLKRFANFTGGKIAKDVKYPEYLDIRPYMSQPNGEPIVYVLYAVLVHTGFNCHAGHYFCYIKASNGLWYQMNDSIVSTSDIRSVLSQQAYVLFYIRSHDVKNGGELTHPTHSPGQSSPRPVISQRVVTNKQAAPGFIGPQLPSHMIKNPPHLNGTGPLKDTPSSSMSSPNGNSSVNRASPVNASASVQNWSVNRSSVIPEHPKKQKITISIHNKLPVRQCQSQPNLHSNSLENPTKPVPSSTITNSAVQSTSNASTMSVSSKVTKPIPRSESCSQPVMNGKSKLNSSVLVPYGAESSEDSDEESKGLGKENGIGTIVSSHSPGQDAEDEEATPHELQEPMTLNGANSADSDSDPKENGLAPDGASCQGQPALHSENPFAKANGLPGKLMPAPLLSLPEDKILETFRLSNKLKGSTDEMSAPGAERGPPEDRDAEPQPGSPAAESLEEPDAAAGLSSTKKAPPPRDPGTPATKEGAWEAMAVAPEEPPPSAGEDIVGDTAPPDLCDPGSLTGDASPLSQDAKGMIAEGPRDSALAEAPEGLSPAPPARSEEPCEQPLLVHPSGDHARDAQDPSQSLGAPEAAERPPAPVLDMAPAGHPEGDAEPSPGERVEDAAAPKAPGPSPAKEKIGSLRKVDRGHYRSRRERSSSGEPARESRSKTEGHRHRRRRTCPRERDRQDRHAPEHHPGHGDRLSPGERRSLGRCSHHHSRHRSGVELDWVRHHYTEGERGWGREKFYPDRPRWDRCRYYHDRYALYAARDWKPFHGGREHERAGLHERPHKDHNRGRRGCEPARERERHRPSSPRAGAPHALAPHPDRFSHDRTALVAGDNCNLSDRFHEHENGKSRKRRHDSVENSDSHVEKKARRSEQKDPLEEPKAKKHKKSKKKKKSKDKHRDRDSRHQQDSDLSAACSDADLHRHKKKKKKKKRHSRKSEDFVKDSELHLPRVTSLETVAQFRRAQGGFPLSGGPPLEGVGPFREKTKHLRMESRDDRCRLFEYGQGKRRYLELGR
Outline: (§1)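 In triplicate, 495 µg of HEK293T lysate per sample was incubated with fragment at 200 µM or vehicle for 3 h. Biotin-Ahx-Ub-VS was then added to 0.5 µM final for 1 h, and labelled DUBs were captured with NeutrAvidin, digested with LysC and trypsin, and measured by diaPASEF LC-MS/MS. Data are average log2 fragment/vehicle ratios by unpaired t-test from global-median-normalised Spectronaut label-free quantities, restricted to proteins with ≥2 unique peptides.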

USP46 = USP46 (UniProt P62068)
Outline: as §1

USP47 = molecular target: T2, USP47 (UniProt Q96K76)
T2 sequence (whole entry): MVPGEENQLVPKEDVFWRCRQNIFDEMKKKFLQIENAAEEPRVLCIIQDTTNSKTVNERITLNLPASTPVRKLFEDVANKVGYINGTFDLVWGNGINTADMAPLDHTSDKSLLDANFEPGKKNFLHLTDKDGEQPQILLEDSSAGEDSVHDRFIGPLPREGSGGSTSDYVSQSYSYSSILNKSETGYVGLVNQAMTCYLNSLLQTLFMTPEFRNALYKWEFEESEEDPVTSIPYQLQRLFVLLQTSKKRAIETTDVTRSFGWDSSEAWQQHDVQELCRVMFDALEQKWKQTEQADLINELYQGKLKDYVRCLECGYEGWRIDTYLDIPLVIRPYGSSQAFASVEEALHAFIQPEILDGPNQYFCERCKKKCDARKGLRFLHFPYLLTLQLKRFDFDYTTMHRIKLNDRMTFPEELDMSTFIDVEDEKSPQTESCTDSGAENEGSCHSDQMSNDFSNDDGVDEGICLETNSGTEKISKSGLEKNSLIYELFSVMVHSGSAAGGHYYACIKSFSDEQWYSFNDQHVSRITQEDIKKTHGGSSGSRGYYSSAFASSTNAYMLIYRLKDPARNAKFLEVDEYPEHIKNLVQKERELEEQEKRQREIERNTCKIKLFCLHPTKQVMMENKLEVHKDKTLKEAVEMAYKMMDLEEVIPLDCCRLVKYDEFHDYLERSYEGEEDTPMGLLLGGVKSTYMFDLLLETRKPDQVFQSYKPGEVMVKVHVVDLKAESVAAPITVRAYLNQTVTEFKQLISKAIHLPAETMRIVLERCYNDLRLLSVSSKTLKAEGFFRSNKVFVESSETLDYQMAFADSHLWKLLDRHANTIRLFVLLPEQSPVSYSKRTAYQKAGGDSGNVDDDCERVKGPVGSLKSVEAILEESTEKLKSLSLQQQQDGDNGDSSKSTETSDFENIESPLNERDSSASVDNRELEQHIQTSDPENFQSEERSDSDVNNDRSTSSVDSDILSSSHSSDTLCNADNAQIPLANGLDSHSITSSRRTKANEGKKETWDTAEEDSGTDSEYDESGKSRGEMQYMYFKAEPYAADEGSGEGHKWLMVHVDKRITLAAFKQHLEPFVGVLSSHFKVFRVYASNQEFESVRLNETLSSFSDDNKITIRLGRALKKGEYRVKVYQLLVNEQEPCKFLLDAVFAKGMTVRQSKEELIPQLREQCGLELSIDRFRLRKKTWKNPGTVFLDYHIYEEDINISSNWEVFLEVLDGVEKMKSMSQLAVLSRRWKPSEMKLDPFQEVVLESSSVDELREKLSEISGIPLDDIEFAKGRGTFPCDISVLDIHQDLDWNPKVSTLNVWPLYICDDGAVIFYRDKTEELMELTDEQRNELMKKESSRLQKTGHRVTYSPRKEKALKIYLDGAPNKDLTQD
Outline: as §1

USP48 = molecular target: T3, USP48 (UniProt Q86UV5)
T3 sequence (whole entry): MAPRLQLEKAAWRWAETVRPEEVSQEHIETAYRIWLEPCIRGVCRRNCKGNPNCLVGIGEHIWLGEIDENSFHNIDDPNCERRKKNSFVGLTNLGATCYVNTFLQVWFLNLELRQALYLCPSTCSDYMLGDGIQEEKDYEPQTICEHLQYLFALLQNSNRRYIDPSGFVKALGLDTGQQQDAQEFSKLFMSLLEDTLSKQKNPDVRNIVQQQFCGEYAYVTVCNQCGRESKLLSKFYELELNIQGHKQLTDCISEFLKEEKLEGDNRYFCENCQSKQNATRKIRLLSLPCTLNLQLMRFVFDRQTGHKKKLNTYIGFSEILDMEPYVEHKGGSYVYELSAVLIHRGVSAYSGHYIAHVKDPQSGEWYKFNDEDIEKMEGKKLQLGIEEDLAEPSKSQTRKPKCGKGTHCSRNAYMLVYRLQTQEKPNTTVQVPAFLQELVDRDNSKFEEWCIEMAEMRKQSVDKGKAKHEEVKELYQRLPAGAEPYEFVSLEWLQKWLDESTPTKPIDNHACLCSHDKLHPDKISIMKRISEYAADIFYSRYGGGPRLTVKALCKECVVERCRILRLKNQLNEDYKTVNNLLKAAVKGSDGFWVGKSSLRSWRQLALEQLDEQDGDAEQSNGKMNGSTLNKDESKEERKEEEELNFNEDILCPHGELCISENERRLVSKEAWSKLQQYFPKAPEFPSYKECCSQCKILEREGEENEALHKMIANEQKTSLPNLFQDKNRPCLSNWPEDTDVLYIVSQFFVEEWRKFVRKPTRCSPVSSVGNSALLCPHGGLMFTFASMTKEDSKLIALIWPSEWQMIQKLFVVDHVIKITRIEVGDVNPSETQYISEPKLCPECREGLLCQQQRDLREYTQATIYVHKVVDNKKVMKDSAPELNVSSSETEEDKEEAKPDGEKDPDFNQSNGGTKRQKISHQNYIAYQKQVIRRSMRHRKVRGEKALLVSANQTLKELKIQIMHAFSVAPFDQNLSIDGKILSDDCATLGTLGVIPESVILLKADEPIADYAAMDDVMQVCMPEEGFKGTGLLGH
Outline: as §1

USP5 = molecular target: T4, USP5 (UniProt P45974)
T4 sequence (whole entry): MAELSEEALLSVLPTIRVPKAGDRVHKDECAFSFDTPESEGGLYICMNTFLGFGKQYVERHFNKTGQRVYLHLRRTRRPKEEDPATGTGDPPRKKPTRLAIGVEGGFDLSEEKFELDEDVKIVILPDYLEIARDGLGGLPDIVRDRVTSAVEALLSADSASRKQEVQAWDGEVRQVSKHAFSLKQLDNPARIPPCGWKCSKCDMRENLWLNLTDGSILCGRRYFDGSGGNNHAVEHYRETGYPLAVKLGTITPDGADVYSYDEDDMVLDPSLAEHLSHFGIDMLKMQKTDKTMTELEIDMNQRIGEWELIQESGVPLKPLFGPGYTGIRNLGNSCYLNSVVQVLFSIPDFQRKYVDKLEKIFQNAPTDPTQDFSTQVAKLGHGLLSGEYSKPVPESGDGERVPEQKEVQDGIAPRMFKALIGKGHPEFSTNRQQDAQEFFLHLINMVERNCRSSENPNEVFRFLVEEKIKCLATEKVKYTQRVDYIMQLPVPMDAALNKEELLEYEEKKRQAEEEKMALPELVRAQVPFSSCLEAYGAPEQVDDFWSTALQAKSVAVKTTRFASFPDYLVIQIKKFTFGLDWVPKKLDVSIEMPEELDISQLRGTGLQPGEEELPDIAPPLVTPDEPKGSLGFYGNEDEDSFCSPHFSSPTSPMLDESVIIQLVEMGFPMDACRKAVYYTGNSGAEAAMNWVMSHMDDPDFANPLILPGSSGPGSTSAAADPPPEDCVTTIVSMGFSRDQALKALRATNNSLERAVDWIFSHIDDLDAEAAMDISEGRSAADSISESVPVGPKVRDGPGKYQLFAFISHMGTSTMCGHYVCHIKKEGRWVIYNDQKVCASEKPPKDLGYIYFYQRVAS
Outline: as §1

USP54 = USP54 (UniProt Q70EL1)
Outline: as §1

USP7 = USP7 (UniProt Q93009)
Outline: as §1

USP8 = molecular target: T5, USP8 (UniProt P40818)
T5 sequence (whole entry): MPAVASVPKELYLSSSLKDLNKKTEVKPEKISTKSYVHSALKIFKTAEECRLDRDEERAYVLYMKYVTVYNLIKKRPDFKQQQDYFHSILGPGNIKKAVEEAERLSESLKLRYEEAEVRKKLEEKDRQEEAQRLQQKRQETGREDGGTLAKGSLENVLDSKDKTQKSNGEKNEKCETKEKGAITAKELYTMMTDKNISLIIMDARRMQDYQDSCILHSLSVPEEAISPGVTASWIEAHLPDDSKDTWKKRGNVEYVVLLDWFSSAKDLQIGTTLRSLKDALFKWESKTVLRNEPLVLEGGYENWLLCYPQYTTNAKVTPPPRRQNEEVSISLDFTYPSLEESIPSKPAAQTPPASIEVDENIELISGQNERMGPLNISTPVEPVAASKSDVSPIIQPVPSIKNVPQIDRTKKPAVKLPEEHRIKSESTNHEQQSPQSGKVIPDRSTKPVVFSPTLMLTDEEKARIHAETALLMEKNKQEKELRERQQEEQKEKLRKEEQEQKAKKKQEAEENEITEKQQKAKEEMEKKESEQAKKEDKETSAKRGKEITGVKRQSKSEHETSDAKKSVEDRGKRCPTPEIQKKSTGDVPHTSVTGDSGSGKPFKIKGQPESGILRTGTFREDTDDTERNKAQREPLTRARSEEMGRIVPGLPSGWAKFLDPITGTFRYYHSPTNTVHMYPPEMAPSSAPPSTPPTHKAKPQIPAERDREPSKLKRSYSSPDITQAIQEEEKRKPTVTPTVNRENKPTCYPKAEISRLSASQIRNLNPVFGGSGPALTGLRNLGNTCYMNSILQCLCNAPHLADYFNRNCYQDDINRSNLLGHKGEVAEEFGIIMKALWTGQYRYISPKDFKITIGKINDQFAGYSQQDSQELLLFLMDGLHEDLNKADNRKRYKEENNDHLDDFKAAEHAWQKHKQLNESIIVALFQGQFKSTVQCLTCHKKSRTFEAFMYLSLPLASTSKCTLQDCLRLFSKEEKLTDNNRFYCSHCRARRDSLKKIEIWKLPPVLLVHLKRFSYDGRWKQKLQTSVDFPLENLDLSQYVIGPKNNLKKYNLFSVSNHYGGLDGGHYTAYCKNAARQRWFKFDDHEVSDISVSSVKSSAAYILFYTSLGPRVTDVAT
Outline: as §1

Measured: log2 ratio of Biotin-Ahx-Ub-VS probe labelling

Sequence of USP54 (Q70EL1 whole entry): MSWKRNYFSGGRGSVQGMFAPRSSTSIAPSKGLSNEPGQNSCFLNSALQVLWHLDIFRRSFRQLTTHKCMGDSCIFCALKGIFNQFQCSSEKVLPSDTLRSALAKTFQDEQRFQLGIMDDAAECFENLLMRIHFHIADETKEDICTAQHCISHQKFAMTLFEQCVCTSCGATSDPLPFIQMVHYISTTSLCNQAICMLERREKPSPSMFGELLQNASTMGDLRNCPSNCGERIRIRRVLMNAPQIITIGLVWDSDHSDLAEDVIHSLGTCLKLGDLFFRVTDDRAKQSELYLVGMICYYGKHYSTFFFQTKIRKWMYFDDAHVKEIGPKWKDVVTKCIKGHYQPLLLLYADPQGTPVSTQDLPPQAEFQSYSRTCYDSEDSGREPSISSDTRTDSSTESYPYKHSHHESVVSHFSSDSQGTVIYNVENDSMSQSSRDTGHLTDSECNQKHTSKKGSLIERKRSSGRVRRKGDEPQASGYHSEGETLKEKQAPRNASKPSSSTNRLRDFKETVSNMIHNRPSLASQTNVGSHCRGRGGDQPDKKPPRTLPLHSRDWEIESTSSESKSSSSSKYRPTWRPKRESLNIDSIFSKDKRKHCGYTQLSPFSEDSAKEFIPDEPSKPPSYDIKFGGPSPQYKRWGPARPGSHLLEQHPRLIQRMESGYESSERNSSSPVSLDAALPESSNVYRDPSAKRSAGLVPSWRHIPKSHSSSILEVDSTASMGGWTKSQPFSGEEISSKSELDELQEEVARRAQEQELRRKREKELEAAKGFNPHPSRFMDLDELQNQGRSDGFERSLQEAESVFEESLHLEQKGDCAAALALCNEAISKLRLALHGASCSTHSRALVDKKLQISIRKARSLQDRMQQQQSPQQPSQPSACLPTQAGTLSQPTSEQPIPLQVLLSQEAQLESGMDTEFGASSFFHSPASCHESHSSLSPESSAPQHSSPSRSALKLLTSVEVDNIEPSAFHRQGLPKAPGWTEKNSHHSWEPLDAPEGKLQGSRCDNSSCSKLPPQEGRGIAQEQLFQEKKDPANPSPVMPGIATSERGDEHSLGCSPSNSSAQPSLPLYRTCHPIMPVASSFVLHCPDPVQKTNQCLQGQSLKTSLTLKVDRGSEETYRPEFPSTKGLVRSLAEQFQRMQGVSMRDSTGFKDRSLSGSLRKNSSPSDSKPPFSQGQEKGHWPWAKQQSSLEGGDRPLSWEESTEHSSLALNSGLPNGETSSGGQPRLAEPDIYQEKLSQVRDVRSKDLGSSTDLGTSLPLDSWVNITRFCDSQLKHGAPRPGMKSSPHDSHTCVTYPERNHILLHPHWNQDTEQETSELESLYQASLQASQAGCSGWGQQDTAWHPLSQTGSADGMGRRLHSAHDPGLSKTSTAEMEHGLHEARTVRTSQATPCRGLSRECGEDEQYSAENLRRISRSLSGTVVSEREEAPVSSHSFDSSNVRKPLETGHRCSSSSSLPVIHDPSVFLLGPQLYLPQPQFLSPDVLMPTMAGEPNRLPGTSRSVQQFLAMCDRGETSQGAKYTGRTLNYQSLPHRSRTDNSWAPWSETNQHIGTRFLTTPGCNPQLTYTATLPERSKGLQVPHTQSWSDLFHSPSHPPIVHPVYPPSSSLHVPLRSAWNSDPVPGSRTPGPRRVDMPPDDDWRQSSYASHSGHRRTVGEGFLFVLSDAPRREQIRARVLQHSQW
Sequence of USP7 (Q93009 whole entry, looked up): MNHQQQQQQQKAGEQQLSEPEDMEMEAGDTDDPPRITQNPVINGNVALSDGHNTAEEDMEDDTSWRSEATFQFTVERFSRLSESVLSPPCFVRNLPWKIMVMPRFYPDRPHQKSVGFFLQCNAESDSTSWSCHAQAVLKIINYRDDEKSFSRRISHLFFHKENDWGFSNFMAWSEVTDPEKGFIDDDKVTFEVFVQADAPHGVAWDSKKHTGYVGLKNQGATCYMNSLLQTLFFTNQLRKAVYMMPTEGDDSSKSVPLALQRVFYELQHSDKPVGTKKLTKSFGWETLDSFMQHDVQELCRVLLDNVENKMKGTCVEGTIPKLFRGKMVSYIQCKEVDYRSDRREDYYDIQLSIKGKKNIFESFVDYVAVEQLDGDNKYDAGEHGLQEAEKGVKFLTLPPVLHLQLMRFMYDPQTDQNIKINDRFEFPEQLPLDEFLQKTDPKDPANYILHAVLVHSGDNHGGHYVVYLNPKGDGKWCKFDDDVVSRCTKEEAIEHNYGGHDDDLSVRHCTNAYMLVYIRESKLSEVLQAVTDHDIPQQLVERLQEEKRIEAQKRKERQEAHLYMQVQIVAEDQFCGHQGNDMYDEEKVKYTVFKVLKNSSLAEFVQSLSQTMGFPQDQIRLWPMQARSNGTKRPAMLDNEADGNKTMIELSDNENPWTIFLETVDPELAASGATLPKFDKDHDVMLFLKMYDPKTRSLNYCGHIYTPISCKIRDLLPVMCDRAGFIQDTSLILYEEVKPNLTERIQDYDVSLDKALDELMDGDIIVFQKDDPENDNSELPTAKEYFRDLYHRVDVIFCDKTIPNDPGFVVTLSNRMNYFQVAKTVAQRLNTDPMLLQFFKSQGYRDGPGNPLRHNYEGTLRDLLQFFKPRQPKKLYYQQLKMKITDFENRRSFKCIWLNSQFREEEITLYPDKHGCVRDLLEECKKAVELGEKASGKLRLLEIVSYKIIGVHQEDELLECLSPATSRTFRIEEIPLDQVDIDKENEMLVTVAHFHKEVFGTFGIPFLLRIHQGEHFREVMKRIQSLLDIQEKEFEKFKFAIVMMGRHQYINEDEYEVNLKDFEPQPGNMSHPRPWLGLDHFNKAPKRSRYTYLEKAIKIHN
Sequence of USP46 (P62068 whole entry): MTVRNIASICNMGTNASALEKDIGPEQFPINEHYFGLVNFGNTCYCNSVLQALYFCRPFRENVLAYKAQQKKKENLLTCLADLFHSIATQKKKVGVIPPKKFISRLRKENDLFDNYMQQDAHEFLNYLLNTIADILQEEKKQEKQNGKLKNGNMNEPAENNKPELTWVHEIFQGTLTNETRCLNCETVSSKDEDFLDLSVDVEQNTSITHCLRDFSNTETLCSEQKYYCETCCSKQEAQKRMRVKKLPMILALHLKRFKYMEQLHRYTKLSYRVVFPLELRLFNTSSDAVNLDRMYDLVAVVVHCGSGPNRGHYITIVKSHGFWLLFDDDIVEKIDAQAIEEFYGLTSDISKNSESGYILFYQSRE

Cl.O=C(CN1CCN(C(=O)CCl)CC1)Nc1ccc(F)cc1
inactive: USP42 0.733 | USP46 0.0462 | USP47 -0.158 | USP48 -0.321 | USP5 0.365 | USP54 0.194 | USP7 -0.291 | USP8 0.234
